Experimental data: PubChem BioAssay AID1650 (Southern Research Specialized Biocontainment Screening …, 2009)
Potency and affinity values are given separately. Calls of active or inactive are those of the source. Where a call stands in place of a potency, no number is given. How the calls were made is not given here.

Test: mammalian cell viability reduction – secondary assay, cytotoxicity control for West Nile virus antiviral project, dose response (AID 1650)
Conditions: Mammalian host cell viability, cytotoxicity counter-screen; series mostly up to 10 µM

SMILES | outcome
O=C(CNc1cccc2ccccc12)N/N=C/c1ccc([N+](=O)[O-])o1 | inactive
Cc1cc(C)c(-c2csc(NC(=O)/C=C/c3cccs3)n2)c(C)c1 | inactive
O=C(NCCCN1CCCC1)c1ccc2c(c1)N(Cc1cccc(Cl)c1)C(=O)c1ccccc1S2=O (stereo unspecified) | inactive
CC1CCN(c2nc3ccc(C(=O)NCCCN4CCCCC4C)cc3s2)CC1 (stereo unspecified) | inactive
Cc1ccc(C)c(CN2C(=O)c3ccccc3S(=O)c3ccc(C(=O)NCCCN4CCCC4)cc32)c1 (stereo unspecified) | inactive
CCc1ccc(-c2cc3c(=O)n(CC(=O)NCCCN4CCN(CC)CC4)nc(C)n3n2)cc1 | inactive
O=c1[nH]c2ccc(Cl)cc2c(-c2ccccc2)c1N1CCN(CCO)CC1 | inactive
O=C(CSc1nc2ccccc2c(=O)n1-c1ccc(F)cc1F)Nc1ccc(N2CCOCC2)cc1 | inactive
CCCCCCOC(=O)C(C#N)c1nc2ccccc2nc1N1CCN(C)CC1 (stereo unspecified) | inactive
CC(C)c1cc(C(=O)OCC(=O)NC(=O)NCc2ccco2)c(O)c(C(C)C)c1 | inactive
Cc1cccc(N(CC(=O)NCc2ccco2)C(=O)CCC(=O)Nc2ccccn2)c1C | inactive
Cc1cc(C)cc(N(CC(=O)NCc2ccco2)S(=O)(=O)c2c(C)noc2C)c1 | inactive
CCN(CC)CCCNc1nc(-c2ccccc2)nc2ccccc12 | inactive
Cc1cncn1CCc1nc2c3ccccc3nc(SCC(=O)Nc3cccc(Cl)c3)n2n1 | inactive
O=C(COc1ccc(Cl)cc1)NCCSCc1cccc(Cl)c1 | inactive
COc1ccc(CCNC(=O)c2cc3c(=O)n4cccc(C)c4nc3n(CCCN3CCOCC3)c2=N)cc1 | inactive
